B2AR arrestin: qHTS assay of beta-arrestin-biased ligands of beta2-adrenergic receptor; Beta-2 adrenergic receptor (Homo sapiens), P07550; Potency, µM (highest dose often 46.1 µM), usual class: activators; hit rate 0.02% among 330,000; beta-arrestin recruitment to beta2AR, cell-based reporter; note: nearly all actives have a fitted effect of over 65% in size
RGS4 inhibitor: Inhibitors of Regulator of G Protein Signaling (RGS) 4: qHTS | Transcreener GDP fluorescence polarization, RGS4-accelerated GTP hydrolysis | hit rate 0.039% among 390,000 | Potency, µM (titrated, usually from 114 µM), actives largely listed as inhibitors | AID 504845, 2011 | Regulator of G-protein signaling 4 (Homo sapiens), P49798; note: nearly all actives have a fitted effect of over 75% in size
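MLSMR compounds (23 nl, pin-transferred) preincubated 10 min at room temperature with a 500nM (2x) first reagent, then RGS4 at 900nM (2x) plus Transcreener GDP mix added; fluorescence polarization (620/688 nm) read before and after 90 min at 30 °C.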
DRD3 antagonist: qHTS of D3 Dopamine Receptor Antagonist: qHTS. D(3) dopamine receptor (Homo sapiens), P35462. D3R cells, DiscoveRx beta-arrestin luminescence, antagonist mode; stronger effect = lower value. max response, negative = inhibition, %. hit rate 2.5% among 360,000; in the data active = max response below about -50%; inconclusive = no clear call, values can overlap the other calls
Target sequence (P35462 whole entry, looked up): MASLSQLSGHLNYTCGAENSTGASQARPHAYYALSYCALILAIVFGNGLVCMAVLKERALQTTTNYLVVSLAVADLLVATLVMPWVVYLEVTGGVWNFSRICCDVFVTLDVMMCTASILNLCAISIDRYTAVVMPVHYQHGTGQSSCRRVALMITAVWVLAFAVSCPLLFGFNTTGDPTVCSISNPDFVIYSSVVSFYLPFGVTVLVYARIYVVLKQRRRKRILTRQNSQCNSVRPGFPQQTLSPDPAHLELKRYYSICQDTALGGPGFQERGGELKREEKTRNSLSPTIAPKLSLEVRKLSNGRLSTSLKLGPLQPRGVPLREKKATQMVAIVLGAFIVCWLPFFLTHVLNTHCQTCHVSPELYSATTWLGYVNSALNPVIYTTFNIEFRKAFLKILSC
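Cells expressing the human receptor were seeded at 1500 cells/well, incubated overnight at 37 degrees C in 5% CO2, then exposed to library compounds with dopamine controls for 90 minutes at 37 degrees C before luminescent detection.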
PTHR1 agonist: qHTS for PTHR1 Agonists: Primary Screen; AID 743266, 2014; HEK293 GP2 PTHR1 cells, GloSensor cAMP luminescence, 1 h; Potency, µM (titrated, usually from 115 µM), most hits filed as activators; Parathyroid hormone/parathyroid hormone-related peptide receptor (Homo sapiens), Q03431; hit rate 0.075% among 410,000; note: nearly all actives have a fitted effect of over 55% in size
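HEK-293-derived GP2 cells expressing PTHR1 and a GloSensor cAMP reporter, 3,000/well, plated overnight, given luciferin plus IBMX (each 0.5 mM as added) for 1 h at 37 °C, then compound for 1 h at 37 °C. Luminescence was read after 15 min at room temperature.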
DRD3 agonist: qHTS of D3 Dopamine Receptor Agonist: qHTS | D3R DiscoveRx beta-arrestin cells, luminescence, 90 min | max activation, % | hit rate 0.58% among 410,000; in the data active = max activation above about 30%
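Agonist-mode cell screen: cells plated at 1500/well and incubated overnight at 37 °C, then exposed to library compounds for 90 min at 37 °C. Detection reagent was added for 30–60 min at room temperature, and luminescence was read.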
BRCA1 expr up: qHTS Assay to Identify Small Molecule Activators of BRCA1 Expression. Potency, µM (series often up to 46.1 µM), hits mostly activators. MCF7-BRCA1-FFLuc reporter, luminescence, 48 h; response scale: scaled: vehicle 0%, 10 µM genistein 100%. hit rate 1.1% among 380,000; note: nearly all actives have a fitted effect of over 80% in size
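48 h compound treatment of MCF7-BRCA1-FFLuc cells (phenol-red free MEM, 37 °C), then 15 min with luciferase substrate and luminescence imaging.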
Large screens that a line does not name were inactive; ! = not active in a repeat. Sampled rows, rich in hits. Any-hit rate of the full collection: about 3.7%. Unless noted, calls come from the whole dose curve; as a rule, active = well fitted curve in the direction sought with a large enough effect; inconclusive = small, poorly fitted or top-dose-only effect, or another doubt; inactive = no such curve, though single readings can be large; an effect the other way counts as inactive or inconclusive.

CCN(c1ccccc1)S(=O)(=O)c1cccc(C(=O)NCC(c2ccco2)N2CCCC2)c1 (stereo unspecified)	DRD3 antagonist -58
Cc1ccc(S(=O)(=O)N2CCCC2C(=O)Nc2nc3c(s2)CCCC3)cc1 (stereo unspecified)	none
Cc1c(C(=O)N2CCCC2)oc2ccc(Br)cc12	BRCA1 expr up 6.3µM
CC(C)c1ccc2[nH]c3nc(SCC(=O)N4CCOCC4)nnc3c2c1	BRCA1 expr up 11µM
O=C1c2ccccc2S(=O)(=O)c2cc(N3CCN(C(=O)c4ccccc4)CC3)ccc21	DRD3 agonist 64.0 (no result: B2AR arrestin)
O=C(CNC(=O)N1CC(=O)Nc2ccccc21)NCc1ccc(Cl)cc1	none
O=C(Nc1ccc2ncccc2c1)c1cc(Cl)ccc1Cl	BRCA1 expr up 7.94µM
COc1cc(C#Cc2c(-c3cncn3C)n(C)c3ccc(-c4ccc(OC)c(OC)c4)cc23)cc(OC)c1	DRD3 agonist 70
COc1ccccc1/C=C/CN1CCCC(CCC(=O)NCc2ccc(F)c(F)c2)C1 (stereo unspecified)	DRD3 antagonist -66
COc1ccc2nc(NC3=NCCC3)sc2c1	BRCA1 expr up inconclusive
COc1ccc(C(=O)NCc2ccco2)cc1S(=O)(=O)NC1CC1	none
COc1ccc(C(=O)Nc2ccc(N3CCN(C)CC3)cc2)cc1	BRCA1 expr up 2.2µM
C[S+](C)CC(=O)c1ccc2ccccc2c1	none (no result: B2AR arrestin, RGS4 inhibitor, DRD3 antagonist, PTHR1 agonist, DRD3 agonist)
CCCCOC(=O)CSc1nnc(-c2ccc(Cl)cc2Cl)o1	DRD3 antagonist -52
c1ccc(Cn2c(-c3ccco3)nc3nc4ccccc4nc32)cc1	BRCA1 expr up inconclusive
CSc1ccc(NC(=O)C2(C)CCN2C(=O)c2cc(C)n(C)n2)cc1 (stereo unspecified)	none (no result: B2AR arrestin, RGS4 inhibitor)
COc1ccc(/C=C/C(=O)Nc2ccccc2C(=O)O)cc1	RGS4 inhibitor inconclusive
C=C1CC[C@H](O)CC1=C/C=C1\CCC[C@]2(C)[C@@H]([C@H](C)CCCC(C)(C)O)CC[C@@H]12	none (no result: B2AR arrestin, RGS4 inhibitor, DRD3 antagonist, PTHR1 agonist, BRCA1 expr up)
Cc1ccccc1-c1nnc(Cc2ccccc2)o1	BRCA1 expr up 2.8µM
Cc1noc(NS(=O)(=O)c2ccc(NC(=O)C(Cl)(Cl)Cl)cc2)c1C	none
CN(C)C(CNC(=S)Nc1cccc(Cl)c1)c1ccccc1 (stereo unspecified)	DRD3 antagonist -70
COc1ccc(C[C@H]2CN3C(=NC[C@@H]3C(C)C)N2CCNC(=O)c2ccc(C)c(Br)c2)cc1	DRD3 antagonist -64.3
COC(=O)C1CCN(c2ccc(Cl)nn2)CC1	none
CNc1nc(-c2ccc([N+](=O)[O-])cc2)cs1	RGS4 inhibitor inconclusive, BRCA1 expr up 10µM
CCn1cnc2cc(NCc3ccc(C)cc3)ccc21	BRCA1 expr up 3.5µM
O=C(CNS(=O)(=O)c1ccccc1)N1CCc2ccccc2C1	DRD3 antagonist inconclusive, BRCA1 expr up 11µM
CC1(C)S[C@@H]2[C@H](NC(=O)C(C(=O)Oc3ccc4c(c3)CCC4)c3ccccc3)C(=O)N2[C@H]1C(=O)O (stereo partly specified)	none (no result: B2AR arrestin, RGS4 inhibitor, DRD3 antagonist, PTHR1 agonist, BRCA1 expr up)
C/C=C(/C)C(=O)O[C@@H]1c2c(ccc3ccc(=O)oc23)OC(C)(C)[C@@H]1OC(=O)/C(C)=C\C	DRD3 agonist 47
CCN=C(NCC)SC1CC(=O)N(CCc2ccccc2)C1=O (stereo unspecified)	none (no result: B2AR arrestin)
NC[C@H](O)c1ccc(O)c(O)c1	PTHR1 agonist inconclusive, DRD3 agonist 47! (no result: B2AR arrestin)
COC(=O)c1ccccc1NC1=C/C(=N\S(=O)(=O)c2ccc(C(=O)O)cc2)c2ccccc2C1=O	RGS4 inhibitor inconclusive, DRD3 antagonist -99
O=C(Nc1ccccc1)c1ccc[n+](Cc2ccc([N+](=O)[O-])cc2)c1	DRD3 antagonist -56
C=CCn1c(SCC(=O)Nc2ccc(C(=O)O)cc2)nc2scc(-c3ccccc3)c2c1=O	RGS4 inhibitor inconclusive, DRD3 antagonist -71
COC(=O)c1cc(-c2ccc(Cl)cc2)c2c(=O)[nH]c(=O)n(C)c2n1	none (no result: B2AR arrestin, DRD3 antagonist, BRCA1 expr up)
CCOc1ccc(NC(=O)CC(NC(C)=O)c2ccccc2)cc1S(=O)(=O)N1CCCC1 (stereo unspecified)	DRD3 antagonist inconclusive
Cc1cc2cc3c(=O)[nH]c(=O)cc-3n(CC(O)C(O)C(O)CO)c2cc1C (stereo unspecified)	DRD3 antagonist -97 (no result: B2AR arrestin, RGS4 inhibitor)
COc1ccc(C)cc1NC(=O)Nc1ccc(C(=O)N2CCCC2)cc1	BRCA1 expr up 7.9µM

Screens deposited in PubChem by National Center for Advancing Translational Sciences (NCATS).
